Screening data: PubChem BioAssay, The Scripps Research Institute Molecular Screening Center
The list is not random: actives were taken first. Their share in the collection is about 4.1%.
ssDAF12 agonist – S. stercoralis DAF-12 nuclear receptor activators, primary screen, cell-based, luminescence, HEK293, GRIP1 co-expression, lit1-tk-luc | Nuclear hormone receptor DAF-12 (Strongyloides stercoralis) | activation, % at 6.8 µM | AID 652126, 2013 | HEK293 ssDAF-12/GRIP1 lit1-tk-luc reporter; % of 3 µM dafachronic acid response | hit rate 1% among 370,000;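 active means activation above the mean over all tested compounds plus 3 SD, cut at about 0.9% in these data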;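 further: 0% = DMSO-only wells and 100% = 3 µM delta7-dafachronic acid wells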
DAX1 inh-1 – DAX1 (NR0B1) inhibitors, primary screen, cell-based, HEK293, Gal4-DAX1, luciferase luminescence; Nuclear receptor subfamily 0 group B member 1 (Homo sapiens), P51843; HEK293 Gal4-DAX1 luciferase reporter; inhibition, % at 6.75 µM; hit rate 0.99% among 340,000; AID 504766, 2011;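 active means inhibition above the mean over all tested compounds plus 3 SD, cut at about 4.2% in these data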;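 further: 0% = DAX1-transfected cells with DMSO and 100% = empty-vector control cells with DMSO; inhibition shows as a rise in luminescence from relieved DAX1 repression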
Target sequence (P51843 207-470 limits assumed): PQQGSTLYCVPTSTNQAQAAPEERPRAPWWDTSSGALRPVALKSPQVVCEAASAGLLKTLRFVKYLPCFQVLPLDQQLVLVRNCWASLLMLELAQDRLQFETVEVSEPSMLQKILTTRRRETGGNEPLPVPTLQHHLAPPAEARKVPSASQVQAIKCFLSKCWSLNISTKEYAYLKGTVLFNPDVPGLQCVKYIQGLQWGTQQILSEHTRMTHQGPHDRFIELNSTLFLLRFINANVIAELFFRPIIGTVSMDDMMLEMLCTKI
hcDAF12 agonist – H. contortus DAF-12 nuclear receptor activators, primary screen, cell-based, luminescence, HEK293, lit1-tk-luc reporter. HEK293 hcDAF-12 lit1-tk-luc reporter; 0% DMSO, 100% Δ7-dafachronic acid. activation, % at 6.8 µM. hit rate 1.4% among 370,000. AID 652067, 2013;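 active means activation above the mean of all tested compounds plus 3 SD, cut at about 5.5% in these data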;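 further: 100% = response to 3 µM Δ7-dafachronic acid high control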
hgDAF-12 ag – H. glycines DAF-12 receptor agonists, primary screen, cell-based, luminescence, HEK293, GAL4 fusion, UAS-luciferase; HEK293 GAL4-hgDAF12 UAS-luciferase reporter, agonist luminescence; normalized to butyrate control; activation, % at 6.8 µM; hit rate 1.8% among 370,000; AID 687014, 2013;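 active means activation above a cutoff set at the mean of all screened compounds plus 3 SD, cut at about 10% in these data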;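 further: 0% = DMSO wells and 100% = sodium butyrate wells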
DAX1 inh-2 – DAX1 (NR0B1) inhibitors on StAR promoter, primary screen, cell-based, luminescence, SF-1 (NR5A1), full-length DAX-1. HEK293T StAR-luciferase reporter, SF-1/DAX-1 repression relief. inhibition, % at 6.8 µM. hit rate 1.1% among 370,000. AID 652010, 2013;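 active means inhibition above the mean over all tested compounds plus 3 SD, cut at about 3.6% in these data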;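 further: 0% = DAX-1 cells with DMSO and 100% = cells lacking DAX-1 with DMSO; higher inhibition means more luminescence from relief of DAX-1 repression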
Active calls of the source: *; x = no result given.

SMILES	ssDAF12 agonist	DAX1 inh-1	hcDAF12 agonist	hgDAF-12 ag	DAX1 inh-2
O=C(NCc1cc(C(F)(F)F)ccc1Cl)c1cccc2c1C(=O)c1ccc(Cl)cc1S2(=O)=O	0	x	0	0	0
CCOc1ccc(S(=O)(=O)Nc2cccc(C(=O)NCC(c3ccccc3)N(C)C)c2)cc1 (configuration not stated)	-1	1	-1	3	3.6*
COc1cc(/C=C/c2ccc3cccc(O)c3n2)cc(OC)c1OC	-2	-3	-5	-9	-1
COC(=O)c1ccc(COc2ccccc2/C=C(\C#N)C(=O)Nc2ccc(C)cc2)cc1	-1	3	3	11*	3.9*
COc1cccc(C2CC(c3ccccc3OC)n3ncnc3N2)c1 (configuration not stated)	-1	5.5*	0	0	0
CCn1c(SCC(=O)Nc2ccc3c(c2)OCO3)nnc1C1CC1	0	4.9*	0	2	0
Cc1ccc(-c2nc3ccsc3c(=O)o2)cc1	1	0	5.9*	7	2
CCCCCN1CCCCC(NC(=O)CSc2ccccc2)C1=O (configuration not stated)	-1	x	-2	1	0
CC(C)N(C(=O)Cn1c(Cl)nc2ccccc21)C(C)C	-2	-2	1	-2	0
COC(=O)C1=C(C)N(Cc2ccccc2)C(=S)NC1c1cccc(Br)c1 (configuration not stated)	-1	x	1	5	1
COc1ccccc1NC(=O)c1ccc2[nH]c(C)c(C)c2c1	0	3	3	10*	1
Cc1ccc(C(=O)NCC(=O)OC(C)C(=O)Nc2ccccc2[N+](=O)[O-])s1 (configuration not stated)	-1	1	0	3	3.6*
O=C(Nc1cccc(F)c1)c1ccc(Cn2cc([N+](=O)[O-])cn2)o1	0	1	-2	-2	0
COc1cc(C(=O)OCC(=O)N2CCCCC2C)ccc1OCc1c(C)noc1C (configuration not stated)	-1	4.7*	-2	7	0
COc1cccc(NC(=O)COC(=O)c2ccccc2C(=O)N2CCN(c3ccccc3)CC2)c1	-2	0	-3	-3	-2
CCC(=O)NC(=S)Nc1ccccc1F	-1	0	-1	2	-1
O=C(CN1CCN(c2ccc([N+](=O)[O-])cc2)CC1)Nc1nccs1	-2	1	-2	-5	-1
NC(=O)C1CCN(c2ncc(Br)s2)CC1	-1	x	1	1	x
O=C(NCCc1ccc(Cl)cc1)c1ccc2ccccc2n1	-1	0	6.0*	5	0
O=S(=O)(Nc1cccc(-c2ccc(N3CCCCCC3)nn2)c1)c1ccccc1Cl	-1	0	-2	3	1
COc1ccc(/C=N/Nc2ccccn2)cc1OC	-2	x	0	3	1
C/C(=N/O)c1cccc(N2Cc3ccccc3C2)c1	-1	-1	2	2	0
Cc1ccc(-c2nc3c4ccccc4ccn3c2Cc2cccc(Cl)c2)cc1	1	x	2	7	-1
Cc1ccc(N2C(=O)[C@@H]3[C@H](C2=O)[C@H]2C=CC=NN2[C@@H]3C(=O)Nc2ccccc2)cc1	1.2*	-2	3	2	0
O=C(N/N=C/c1ccoc1)c1ccccc1O	0	1	5	10	3.7*
SMILES	ssDAF12 agonist	DAX1 inh-1	hcDAF12 agonist	hgDAF-12 ag	DAX1 inh-2
O=c1c2cc(Br)ccc2nc(-c2ccc(Cl)cc2)n1O	0	0	-1	1	0
CNc1cc(-c2cccc(OC)c2F)nc2ccnn12	-2	x	-1	1	1
C=CCC1C=C(C)CC(CC=C)N1 (configuration not stated)	0	-1	0	3	-1
CCC(C)C(=O)OCC1(c2ccc(C)cc2OC(=O)C(C)C)CO1 (configuration not stated)	-1	1	-2	2	1
CN(C(=O)c1ccccc1Cl)c1ccccc1C(=O)NCc1ccccc1	-1	0	0	3	4.1*
N#Cc1ccc(-c2nc3c4ccccc4ccn3c2Cc2ccsc2)cc1	1.5*	x	3	3	0
Cc1ccc(N/N=C(\C#N)C(N)=S)cc1C	-2	1	3	5	0
C/C(=N\NC(=O)c1c[nH]c2ccccc12)c1ccc(C)o1	2.7*	2	5.7*	6	2
COc1cc2c(c(OC)c1OC)-c1ccc(OC)c(=O)cc1C(NC(C)=O)CC2 (configuration not stated)	0	2	0	-6	1
O=C(Cn1nc(-c2ccccc2F)ccc1=O)Nc1ccc(S(=O)(=O)N2CCCCCC2)cc1	-1	6.6*	0	-3	0
Cc1nc(N2CCN(c3ccccn3)CC2)c2c(C)c(C(=O)Nc3ccccc3F)sc2n1	0	5.3*	0	-1	1
COc1ccc(C(=O)Nc2nc3nccc(-c4ccccc4)n3n2)cc1	-1	-2	-1	-2	0
CCC(=O)Nc1ccc(NC(=O)c2ccccn2)cn1	0	-1	4	12*	2
Cc1ccc(C)c(NC(=S)N(C)CCO)c1	-1	4.8*	-1	-2	0
CCC/C=N/NC(=O)c1[nH]c2c([N+](=O)[O-])cccc2c1C	-1	0	2	-5	0
COc1cccc(NC(=S)NC(=O)Cc2ccccc2)c1	-1	5.6*	0	1	0
O=C(NCc1ccccc1)c1cccc(COc2ccccc2Cl)c1	-1	-2	3	9	-1
Cc1cc2nc(-c3ccc(F)cc3)c(Cc3cccc(Cl)c3)n2c(C)c1Br	1.5*	x	5.6*	1	1
O=c1nc(/C=C/c2ccc(O)c(O)c2)oc2ccccc12	x	4.8*	x	x	x
Cc1cccc(-n2nc(C)c3c(C(=O)O)cc(-c4cccs4)nc32)c1	-1	4.6*	0	2	-1
CCOC(=O)CNC(=O)N(C)[C@H]1C[C@H]2c3[nH]c4c(-c5cccc(C)c5)cccc4c3CCN2C(=O)[C@H]1[C@H](C)O	-2	x	-1	-4	0
CCCc1nn(C)c(C(N)=O)c1[N+](=O)[O-]	1.0*	1	5	2	1
COc1ccc(CNC(=O)[C@H](C)NC(=O)C2CCN(C(=O)[C@@H](N)Cc3ccccc3)CC2)cc1	-1	6.1*	-1	6	1
COC(=O)Cc1ccc(NC(=O)c2ccc(Br)o2)cc1	-1	0	3	12*	0
COc1cccc(C(=O)N/N=C(\C)c2ccc(NC(=O)Cc3ccccc3)cc2)c1OC	0	1	4	8	3.8*
